Screening results (PubChem)
The full list was thinned out, with hits kept by preference.
Ba CapD inh: Bacillus anthracis CapD inhibitors, primary screen, biochemical, fluorescence intensity; z-score (test concentration not listed); 140,000 compounds, 0.23% hits; AID 492967, 2010; CapD gamma-glutamyltranspeptidase (Bacillus anthracis Ames Ancestor); purified CapD enzyme, fluorescence intensity read-out; stronger effect = lower value; in the data active = z-score mostly below about -2.9, no sharp cut-off; inactive = mostly above about -1.9
Each line names hits and unclear results; the compound was inactive in the other large screens.

O=C(NCc1ccco1)/C(=C\c1ccc(Br)cc1)NC(=O)c1ccccc1	none
CCOC(=O)c1cnc(=S)[nH]c1N	none
COc1ccc(N(C(C)=O)S(=O)(=O)c2ccc(F)cc2)cc1	Ba CapD inh -7.35
COc1cc(C=C(C#N)C#N)ccc1O	Ba CapD inh -4.3
O=C(CSc1nc2cc(C(=O)NCCCN3CCOCC3)ccc2c(=O)n1CC1CCCO1)Nc1nccs1 (stereo unspecified)	none
O=C(O)CSc1ncccc1[N+](=O)[O-]	none
CC(=O)Oc1ccc(-c2ccc(C(=O)O)cc2)cc1	none
O=C(O)Cn1ncc2c1-c1ccoc1CC2	none
CC(=O)Oc1cc(OC(C)=O)cc(C(=O)O)c1	Ba CapD inh -8.7
c1ccc2[nH]c(Cc3nnc4n3CCCCC4)nc2c1	none
CCC(=S)/C=C1\Sc2ccc(OC)cc2N1CC	none
O=C1/C(=C\O)CCc2occc21	Ba CapD inh -8.1
CN(C)/C=C1\Cc2ccccc2C1=O	none
O=C(c1cc(-c2ccco2)on1)N(C1CCCCC1)C1CCCCC1	none
COc1ccc(C2=N/C(=C/c3ccc(OC)c(OC)c3OC)C(=O)O2)cc1Br	none
O=C(N/N=C/c1ccccc1C(=O)O)c1ccc([N+](=O)[O-])o1	none
Cc1cc(C#N)c(C)n1-c1ccc(Br)cc1	none
